# About 83,000 compounds went through this panel and 20% of them were active in at least one assay; those are over-represented in the sample as a whole.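 Assay: single dose, 48 h. Readout: percent growth (0 = no net growth; negative = cell death). Active: <10.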 Values without a mark were called inactive. Active and inactive are the calls of the source.
# System: KM12 colon
# Assay: NCI-60 one-dose screen, 48 h (100 = growth as untreated, 0 = no growth, -100 = all killed)
# Conditions: 10 µM unless noted
row,SMILES,growth
1,CC1=C(C(=O)Nc2ccccc2)C(c2cccc3ccccc23)n2c(nc3ccccc32)N1 (stereo not given),89.9%
2,COc1ccc2nc(NC(=O)c3ccc(N(C)C)cc3)sc2c1,57.8%
3,C[C@H]1[C@@H](CC(=O)N[C@@H](Cc2coc3ccccc23)B(O)O)O[C@@H]2OC3(C)CC[C@H]4[C@H](C)CC[C@@H]1[C@@]24O3,0.198% (active)
4,Fc1ccc(N2CC(Cn3c(C(F)(F)F)cc4c(Cl)ncnc43)C2)c(F)c1,99.5%
5,Cn1cc(-c2cc(N)n3nc(-c4c[nH]c5ccc(F)cc45)cc3n2)c2cc(Br)cnc21,3.18% (active)
6,O=C1Nc2ccc(F)cc2/C1=C/C(=O)c1cc2ccccc2oc1=O,101%
7,O=C(CSc1nc2ccccc2c(=O)[nH]1)NNC(=O)c1ccccc1Cl,101%
8,CCCCNc1ccc2c3c(cccc13)C(=O)N(NCC(O)COc1ccc3c(C)cc(=O)oc3c1)C2=O (stereo not given),85.7%
9,COc1cc(CNC(=O)C[C@H](C)CCC=C(C)C)ccc1OCc1cn(-c2ccccc2Cl)nn1,63%
10,Cc1cccc(-c2ccccc2Oc2ccc3nnc(Cl)n3n2)c1,106%
11,CCOc1ccccc1[C@H]1C(C(=O)c2ccc(Cl)cc2)C2(N[C@@H]1c1ccccc1)C(=O)Nc1ccccc12 (stereo not given in full),12.4%
12,CCc1ccccc1-c1nc(CN[C@@H]2C[C@@H]3C[C@H]([C@H]2C)C3(C)C)c(C)o1,-87.4% (active)
13,COc1cc(C=O)ccc1OC(=O)c1cc(-c2ccc(C)cc2)n(-c2ccc(S(C)(=O)=O)cc2)n1,104%
14,COC(=O)c1ccc(-c2c(-c3ccccc3)c(F)c3oc(C(=O)OC)c(N)c3c2-c2ccccc2)cc1,95.6%
15,C#CCN(C)CCCOc1ccc(N(C)C(=O)c2cc(C(C)C)c(O)cc2O)cc1Cl,5.69% (active)
16,COc1c2c(c(Br)c3c1C(CCc1ccccc1)N(C)CC3)OCO2 (stereo not given),11.4%
17,CN(C(=O)CN1C(=O)/C(=C/c2ccco2)SC1=S)C1CCS(=O)(=O)C1 (stereo not given),107%
18,COc1ccc(-c2nnc3c(/C=C/c4ccc(Br)cc4)nc4ccccc4n23)cc1,85.2%

row,SMILES,growth
1,CN(C)c1nc(NCCNS(=O)(=O)c2ccc(C3=Nc4c(N)nc(N)nc4NC(c4ccc(Cl)cc4)C3)cc2)nc(N2CCOCC2)n1 (stereo not given),52.9%
2,CC1=C(C(=O)OCc2ccccc2)C(c2cccc3ccccc23)n2c(nc3ccccc32)N1 (stereo not given),19.1%
3,NNc1ncnc2sc3c(c12)CCN(Cc1ccccc1)C3,53.8%
4,c1n[nH]cc1-c1nc2ccc3[nH]ncc3c2c2c1CC1(CC2)COC1,56.7%
5,CC[C@]12C=CCN3CC[C@]4(C(=C(C(=O)OC)C1)Nc1cc(OC)c([C@@H]5[C@H]6O[C@H]6[C@@]6(CC)CC(C(=O)OC)=C7Nc8cc(OC)ccc8[C@@]78CCN5[C@@H]68)cc14)[C@@H]32,49.6%
6,COc1sc(/C=N/NC(=O)c2[nH]c3ccc(Br)cc3c2-c2ccccc2)cc1Br,2.33% (active)
7,Cc1nc(Nc2ccccn2)sc1C1=NNC(c2ccccc2F)C1 (stereo not given),23.4%
8,CN1CCN(c2ccc3c4c(cccc24)C(=O)N(c2cccc(-c4nn(-c5ccccc5)cc4-c4nc5ccccc5s4)c2)C3=O)CC1,73.5%
9,Cc1ccc2c(c1)nc(-c1ccccc1)n2CC(=O)N=Nc1c(O)[nH]c2ccc(Cl)cc12,-56.2% (active)
10,O=C(N/N=C/c1ccc(Br)o1)c1[nH]c2ccc(Br)cc2c1-c1ccccc1,-1.58% (active)
11,COc1cc(/C=C/C(=O)c2ccc(S(=O)(=O)NCCNc3nc(N(C)C)nc(N4CCOCC4)n3)cc2)cc(OC)c1OC,-100% (active)
12,COc1cc(/C=C/C(=O)c2cnn(-c3cc(=O)[nH]c4ccccc34)c2C)cc(OC)c1OC,4.79% (active)
13,Cc1ccccc1Nc1nnc(-c2c[nH]c3ccccc23)o1,25%
14,O=CNc1ccc(-n2cnc3cc(-c4ccc(O)cc4)ccc32)cc1,32.4%
15,C#CCN(C)CCCOc1ccc(N(CC)C(=O)c2cc(C(C)C)c(O)cc2O)cc1Cl,-9.83% (active)
16,CCOC(=O)/C(F)=C/C1CC1CCc1ccc(OCC)cc1 (stereo not given),83.9%
17,O=C(CSc1nc2c(c(=O)[nH]1)CCCC2)Nc1ccccc1C(=O)O,103%
